MITF act = MITF TRPM1 promoter activation in melanoma cells; activation, % at 12.5 µM; SK-MEL-5 TRPM1-promoter luciferase, 24 h; % of positive control, neutral wells = 0; 0.75% of 300,000 active;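 active = mean activation of at least 80% with every replicate also reaching 80%; inconclusive = mean reaches 80% but some replicate falls short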;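 also: 0% = neutral control wells and 100% = parthenolide positive control wells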
Statin myotox sup = protects C2C12 myotubes from simvastatin toxicity; AID 602340; ATP luminescence, 48 h; scaled: DMSO 0, geranylgeraniol control 100; 0.78% of 330,000 active; rescue of ATP level, % at 7.49 µM;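 active = mean ATP rescue above about 67%, or every replicate alone reaching that limit, limit read from the data, passing the limit was not always enough; inconclusive = no clear call, values can overlap the other calls; inactive = mean under the limit and some replicate under it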;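 also: myotubes were challenged with 10 µM simvastatin during compound exposure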
esBAF inh = inhibitors of esBAF chromatin remodeling in mouse ES cells | Bmi1-luciferase knock-in reporter, 24 h; 100% = twice the neutral-well signal | reporter increase, % at 12.5 µM | 2% of 350,000 active | AID 602393; in the data active = activation above about 40%; inconclusive = no clear call, values can overlap the other calls;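 also: 0% = median of the plate's neutral control wells and 100% = double that signal; a rise in the Bmi1 reporter signal indicates esBAF inhibition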
GAA850 FXN act = activators of GAA850 frataxin (FXN) promoter; HEK293 lucGAA850 FXN promoter luciferase reporter, 24 h; percent of 10 µM SAHA response; activation, % at 6 µM; 0.56% of 360,000 active; AID 540364;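 active = activation above the average of all compounds screened plus 3 SD, cutoff fixed separately per campaign, cut at about 7.5% in these data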;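 also: 0% = DMSO wells and 100% = 10 µM SAHA wells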
Wnt bcat act = activators of Wnt/beta-catenin signaling. activation, % at 9.35 µM. 1.2% of 300,000 active. Wnt/beta-catenin reporter cell assay, activator, plate reader; in the data active = activation above about 30%, passing the limit was not always enough; inconclusive = no clear call, values can overlap the other calls;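 also: 0% = neutral control wells and 100% = positive control wells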
GAA30 counter = GAA30 FXN promoter activation counter-screen | 66% of 1,900 active | HEK293 lucGAA30 FXN promoter luciferase, 24 h; DMSO = 0%, 5 µM ipriflavone = 100% | AID 588350 | activation, % at 6 µM | shares compounds with GAA850 FXN act;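 active = mean activation above the mean of solvent-only control wells plus 3 SD, cut at about 22% in these data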;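 also: counterscreen of GAA850 promoter hits where activity marks nonselective or luminescence artifacts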
GAA850 confirm = GAA850 FXN promoter activation confirmation; shares compounds with GAA850 FXN act; HEK293 lucGAA850 FXN promoter luciferase reporter, 24 h; 100% = activation by SAHA; activation, % at 6 µM; 86% of 1,900 active;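 active = mean activation above a set limit taken from the primary screen, cut at about 8% in these data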;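 also: 0% = DMSO wells and 100% = 10 µM SAHA wells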
An asterisk follows results filed as active; ? = inconclusive; · = no result given. This is a sample that favours compounds with a hit; in the whole collection about 3.3% have one here.

SMILES	MITF act	Statin myotox sup	esBAF inh	GAA850 FXN act	Wnt bcat act	GAA30 counter	GAA850 confirm
Oc1csc(Cc2nc(-c3ccc4ccccc4c3)cs2)n1	·	7	69*	10*	·	63*	43*
CC(C)NC(=O)Nc1cccc2c1O[C@@H](CN(C)S(=O)(=O)c1cccs1)[C@H](C)CN([C@H](C)CO)C2=O	·	·	-5	·	·	·	·
COc1cc(Nc2nc3ccccc3n3nnnc23)cc(OC)c1OC	35	-20	2	17*	4	33*	9.5*
C[C@@H]1CN([C@@H](C)CO)S(=O)(=O)c2ccc(C3=CCCCC3)cc2O[C@@H]1CN(C)S(=O)(=O)c1ccc(F)cc1	·	-16	-3	·	·	·	·
CCOC(=O)[C@H]1[C@H]2COc3ccccc3[C@@H]2N2C(=O)c3c(C)cc(C)cc3NC(=O)[C@@]12C	8	2	-7	11*	-4	28*	11*
Cc1cc(C)cc(-n2c(SCC(=O)NCc3ccc4c(c3)OCO4)nc3ccccc3c2=O)c1	3	·	·	8.6*	-2	18	7
C[C@@H]1CN([C@@H](C)CO)C(=O)Cc2cc(N(C)C)ccc2O[C@H]1CN(C)C(=O)Nc1ccccc1	·	17	0	·	·	·	·
CN1CCN(S(=O)(=O)c2ccc(-c3ccc(Cl)cc3)cc2)CC1	9	3	8	13*	·	46*	13*
C[C@@H](NC(=O)C[C@@H]1C[C@H]2c3cc(NC(=O)Nc4ccccc4F)ccc3O[C@H]2[C@@H](CO)O1)c1ccccc1	·	5	0	·	·	·	·
C[C@@H]1CN([C@H](C)CO)C(=O)Cc2cc(NC(=O)Cc3ccccc3)ccc2O[C@@H]1CN(C)S(=O)(=O)c1cn(C)cn1	·	4	6	·	·	·	·
O=C(N/N=C/c1ccc(Cl)cc1Cl)c1n[nH]c2c1CCCC2	65	·	·	-3	·	·	·
O=C(N/N=C/C(Br)=C\c1ccccc1)c1n[nH]c2c1CCC2	3	-156	2	17*	·	29*	68*
Cc1ccc2[nH]c3ccccc3c(=O)c2c1	27	-10	26	2	5	·	·
CCn1c(SCc2nc3ccccc3s2)nc2cc(S(=O)(=O)N3CCOCC3)ccc21	0	-4	62*	12*	?	81*	33*
C[C@H]1CN([C@@H](C)CO)C(=O)Cc2cc(NC(=O)Cc3cn(C)c4ccccc34)ccc2O[C@H]1CN(C)S(=O)(=O)c1ccc(F)cc1	·	-16	1	·	·	·	·
CC(C)(C)c1ccc(NC(=O)CON=C(N)c2ccccc2)cc1	3	2	4	1	-2	·	·
CCCN(C)C[C@H]1Oc2ncc(-c3ccccc3)cc2C(=O)N([C@@H](C)CO)C[C@H]1C	·	0	-2	·	·	·	·
Cc1ccc(NC(=S)N/N=C/c2c(C)[nH]c3ccccc23)cc1	32	-8	23	7.9*	2	31*	21*
Cc1ccc(OCc2cc(C(=O)N3CC4C[C@@H]5CC3C[C@H](C4)C5)no2)cc1C	110*	9	52*	9.0*	20	97*	31*
COc1ccc(C(=O)Cn2cnc3ccccc3c2=O)c(OC)c1	44	10	15	7.7*	10	57*	24*
O=S(=O)(NCCO)c1cccc2cccnc12	2	6	-5	14*	-5	20	5
O=C(Nc1ccc(Br)cn1)c1cccc2ccccc12	·	·	·	-3	-7	·	·
CCSc1nc2c(c(=O)[nH]c(=O)n2C)n1Cc1ccc(Cl)cc1	-5	12	4	7.6*	1	23*	18*
O=C(Nc1nc2c(s1)CCCC2)c1cccnc1	42	·	·	1	22	·	·
c1cncc(-c2nn3c(Cn4nnc5ccccc54)nnc3s2)c1	-2	3	2	16*	-2	2	2
SMILES	MITF act	Statin myotox sup	esBAF inh	GAA850 FXN act	Wnt bcat act	GAA30 counter	GAA850 confirm
Cc1ccc(CN(C)C[C@@H]2OCc3cnnn3CCCC(=O)N([C@H](C)CO)C[C@@H]2C)cc1	·	-6	-5	·	·	·	·
O=c1c2c3c(sc2nc2n1N=C(c1cccs1)CS2)CCCC3	135*	·	·	9.6*	·	87*	40*
C[C@@H]1CN([C@H](C)CO)C(=O)c2cc(NS(=O)(=O)c3cn(C)cn3)ccc2O[C@H]1CN(C)Cc1ccc2c(c1)OCO2	·	10	-2	·	·	·	·
COc1ccc(-c2cnc3c(c2)C(=O)N([C@H](C)CO)C[C@H](C)[C@H](CN(C)C(=O)C2CC2)O3)cc1	·	18	-5	·	·	·	·
CN(C)CCCNC(=O)[C@H]1[C@H](CO)[C@H]2Cn3c(ccc(C4=CCCCC4)c3=O)[C@@H]1N2Cc1cocn1	·	0	3	·	·	·	·
CCn1nnc(NC(=O)C(c2ccccc2)c2ccccc2)n1	-8	6	-8	4	0	·	·
CN1CCN(C(=O)C[C@H]2CC[C@@H](NS(=O)(=O)c3cccc(F)c3)[C@H](CO)O2)CC1	·	-1	0	·	·	·	·
Nc1ccccc1Nc1cccc(C(F)(F)F)c1	13	·	·	8.7*	-37	-1	9.6*
COc1ccc(NC(=O)C2(C)CCN2Cc2ccc(OC)c3ccccc23)cc1OC (stereo not given)	·	53	6	7.7*	2	22*	13*
C[C@@H]1CN([C@H](C)CO)C(=O)c2cc(NS(=O)(=O)c3cn(C)cn3)ccc2O[C@H]1CN(C)Cc1ccc(C(=O)O)cc1	·	15	3	·	·	·	·
CN(C)c1ncnc2sc(-c3ccccc3)cc12	24	-8	17	9.0*	6	46*	18*
COc1cccc(CNC(=O)Cn2cc3c(n2)CCCC3)c1	3	19	-1	16*	-2	23*	10*
Cc1cc(NC(=O)COc2cccc(Oc3ccccc3)c2)no1	-25	3	-16	2	·	·	·
Cc1nnc(SCc2nc3ccccc3s2)n1N	20	·	·	5	8	·	·
CC(Oc1ccc(C(C)(C)C)cc1)C(=O)NCC(c1ccco1)N1CCCC1 (stereo not given)	7	-13	2	8.4*	-3	16	9.6*
CC(c1ccco1)N(C(=O)c1ccccc1NS(=O)(=O)c1ccc(Cl)cc1)c1ccccn1 (stereo not given)	-7	-10	8	3	-1	·	·
CCC(=O)N1CCc2cc(S(=O)(=O)CCC(=O)NCCc3ccccc3)ccc21	11	4	-2	-1	·	·	·
CCOC(=O)C/C(=N\Nc1ncnc2ccccc12)c1ccccc1	41	-4	43*	8.3*	27	84*	35*
CCN1C(=O)/C(=C2/Sc3ccccc3N2CC)SC1=S	7	-9	-1	1	-1	·	·
CCCCN1C(=O)C(O)(c2ccccc2)c2cc(Br)ccc21 (stereo not given)	8	23	-14	8.1*	-2	20	14*
O=C(Nc1ncnc2sc3c(c12)CCCCC3)c1ccco1	7	128*	2	12*	·	7	4

Screening results from PubChem BioAssay.
